Screening data as filed in PubChem BioAssay.
CHX counter – counter-screen hit for Shiga toxin inhibitors, cycloheximide; AID 2314; max response, %; 300,000 compounds, 12% hits; cell reporter, cycloheximide protein synthesis inhibition counterscreen; in the data active = max response mostly above about 13%, no sharp cut-off; inactive = mostly below about 14%; also: read at 38.3 µM for the half of the compounds with a filed dose; 0% is about no effect
Vaccinia Venus – inhibitors of vaccinia virus (Venus reporter); 330,000 compounds, 0.46% hits; Potency, µM (highest dose often 36.5 µM), for inactives: at the highest dose activity change, negative = inhibition, actives largely listed as inhibitors; Vaccinia virus Venus reporter expression, fluorescence; AID 720580; calls by dose curve; tested in A549 cells; also: potency is read from the fitted curve at half-maximal effect; % is scaled to controls: 0 for no effect and ±100 for the full control effect; nearly all actives have a fitted effect of over 30% in size
Vaccinia mCherry – vaccinia inhibition (mCherry reporter); Vaccinia virus mCherry reporter infection, fluorescence; Potency, µM (titrated, usually from 36.5 µM), for inactives: at the highest dose activity change, negative = inhibition, usual class: inhibitors; 310,000 compounds, 0.63% hits; AID 720579; calls by dose curve; tested in A549 cells; also: potency is read from the fitted curve at half-maximal effect; % is scaled to controls: 0 for no effect and ±100 for the full control effect; nearly all actives have a fitted effect of over 35% in size
Marburg entry inh – inhibitors of Marburg virus binding or cell entry; Marburg virus pseudotyped entry inhibition, cell reporter; Potency, µM (highest dose often 37.8 µM), without a hit: at the top dose activity change, negative = inhibition, hits mostly inhibitors; 300,000 compounds, 1.8% hits; calls by dose curve; tested in HEK293 cells; also: potency is read from the fitted curve at half-maximal effect; % is scaled to controls: 0 for no effect and ±100 for the full control effect
LASV entry inh – inhibitors of Lassa virus binding or cell entry. Lassa virus pseudotype entry inhibition, cell reporter. Potency, µM (top dose mostly 37.9 µM), inactives show at the highest dose activity change, negative = inhibition, usual class: inhibitors. 300,000 compounds, 1.2% hits. AID 540256; calls by dose curve; tested in HEK293 cells; also: potency is read from the fitted curve at half-maximal effect; % is scaled to controls: 0 for no effect and ±100 for the full control effect; nearly all actives have a fitted effect of over 50% in size
Shiga inhibitor – Shiga toxin inhibition; Vero cells, Shiga toxin protein synthesis inhibition reporter; inhibition, % at 38.7 µM; 290,000 compounds, 9.2% hits; AID 2315; in the data active = inhibition mostly above about 28%, no sharp cut-off; inactive = mostly below about 43%; also: 0% is about no effect
Numbers without * were called inactive; i = inactive; ? = inconclusive; . = not tested or not shown; [ ] = dose if it differs, or a comment. The sample as a whole holds a higher share of hits than the screen did.

SMILES | CHX counter | Vaccinia Venus | Vaccinia mCherry | Marburg entry inh | LASV entry inh | Shiga inhibitor
O=C(CC[C@H]1O[C@@H](n2ccc(=O)[nH]c2=O)[C@H](O)[C@@H]1O)N[C@H](Cc1ccccc1)C(=O)NCc1ccc2c(c1)OCO2 | . | -2% | -1% | . | . | .
COC(=O)C1CC2(C(=O)OC)CC(C(=O)OC)(CC(C(=O)OC)C2=O)C1=O (configuration not stated) | . | -10% | i | 4% | -26% | .
COc1ccc(CNC(=O)c2cc(C3CC3)on2)cc1 | 25* | -8% | -9% | . | . | 81
Cc1nc(Cl)sc1C(=O)Nc1cccc(Cl)c1 | 31* | . | . | . | . | .
Cc1ccc(C(=O)OCC(=O)NCCNC(=O)COC(=O)c2ccc(C)s2)s1 | . | -8% | -13% | -10%[46.1 µM] | 0% | .
Cc1ccc(-n2c(C)cc(C(=O)COc3cccnc3[N+](=O)[O-])c2C)cc1 | 43* | -23% | ? | ? | ? | 54*
Cc1ccc(-c2onc3ccc(C4OCCO4)cc23)cc1 | 14* | -13% | -20% | 19%[46.1 µM] | -18% | 71*
Clc1ccc(-c2nc3cc(CN4CCCCC4)ccc3o2)cc1 | 36* | -2% | i | ? | -1%[46.1 µM] | 54*
CN(C)CCCOc1ccc2c(c1)Sc1ccccc1CC2=O | 21* | -9% | i | ? | 10% | 23
Clc1ccc(-c2nnc(-c3cccc4ccccc34)o2)cc1Cl | 1 | -1%[7.34 µM] | i[7.34 µM] | -1%[46.1 µM] | 14% | 10
CCOC(=O)c1sc(Nc2cccc(Cl)c2)nc1C | 51* | -13%[7.34 µM] | -3%[7.34 µM] | -14%[46.1 µM] | -27% | 70*
COC(=O)c1cnn2c3c(c(C)nc12)CCCC3 | 59* | . | . | ? | 9% | 73*
Cc1ccsc1CCNC(=O)C1CCC(=O)N(CCc2cccc(F)c2)C1 (configuration not stated) | 46* | . | . | . | . | 120*
NNc1nc2sc3c(c2c(=O)n1-c1ccccc1)CCCC3 | 23* | -11% | -22% | 4%[46.1 µM] | -18%[46.1 µM] | 75
Cc1cccc(N2CCN(C(=O)c3cccc(N4CCCC4=O)c3)C(C)C2)c1 (configuration not stated) | 1 | . | . | . | . | 6
O=C(CCn1cnc2onc(-c3ccc(F)cc3)c2c1=O)N1CCN(c2ccccc2)CC1 | . | -1% | -4% | . | 5%[46.1 µM] | .
CCOc1ccc(N(CC(=O)Nc2ccc(C)cc2C)S(C)(=O)=O)cc1 | 9 | . | . | . | . | 6
COc1cccc(NC(=O)C2CCN(c3ncccn3)CC2)c1 | 11* | . | . | 23% | 7% | 25*
CC(Sc1nc(-c2ccccc2)cs1)C(=O)Nc1ccc(Cl)cn1 (configuration not stated) | 0 | -15% | -10% | ? | 3% | 19
CCc1ccc(-c2cnc3nc[nH]c(=O)c3n2)cc1 | . | -19% | -24% | 25% | 19% | .
Cc1c(C(=O)Nc2cccc(C#N)c2)sc2nc3n(c(=O)c12)CCCCC3 | . | -7% | -6% | . | 23%[46.1 µM] | .
Cc1cc(NC(=O)c2cc(-c3ccccc3)on2)n(-c2ccccc2)n1 | 1 | -11% | -12% | 2% | 2% | -6
COc1ccccc1CNC(=O)Cn1c(-c2cccs2)cc2cc(F)ccc21 | . | 5% | -7% | . | 19%[46.1 µM] | .
CCOC(=O)Cn1c(=O)n(CC2CCCO2)c2nc(-c3ccccc3Cl)nc(C(N)=O)c21 (configuration not stated) | . | 1% | -5% | . | -23%[46.1 µM] | .
Cc1cccc(NC(=O)Nc2ccc(Cl)c(Cl)c2)n1 | 27* | -10% | -12% | ? | 10% | 72*
SMILES | CHX counter | Vaccinia Venus | Vaccinia mCherry | Marburg entry inh | LASV entry inh | Shiga inhibitor
COc1ccccc1C(=O)NCC(=O)NC(C)c1ccc(-n2ccnc2)cc1 (configuration not stated) | 3 | -5% | -13% | 15% | 21% | -11
Cc1ccc(NC(=O)c2cnccn2)cc1 | 34* | -4% | -13% | ? | . | 72*
CCOc1ncccc1C(=O)OCc1ccc(C(=O)OC)cc1 | 81* | ? | -6% | ? | -18% | 98*
CC1CCN(C(=O)CSc2nc3ccccc3s2)CC1 | 34* | -1% | i | -6% | 21% | 45
Cc1cc(C(=O)COC(=O)c2ccncc2)c(C)n1Cc1ccco1 | 44* | -11% | -1% | -33%[46.1 µM] | ? | 116*
C[N+]1(CC(=O)c2ccc3c(c2)CCCC3)CCOCC1 | . | 7% | -15% | . | . | .
O=C(NC1CCCCC1)c1ccc([N+](=O)[O-])o1 | 43* | ? | ? | ? | ? | 72*
Cc1cccc(C)c1NC(=O)C1(C)CCC(=O)N1CCCn1ccnc1 (configuration not stated) | . | 4% | 6% | . | . | .
COCC(C)N=C1NN=C(c2cc(C)n(Cc3ccccc3Cl)c2C)CS1 (configuration not stated) | 55* | . | . | . | . | 108*
O=C(COC(=O)c1cccnc1Cl)NCc1cccs1 | 37* | -1% | -13% | -1%[46.1 µM] | 4%[46.1 µM] | 33
C=C1C(=O)O[C@@H]2[C@H]1CC[C@H](C)[C@]1(O)CCC(=O)[C@@]21C | 21* | . | . | . | . | 48
COc1ccc(C(=O)Nc2nccs2)cc1 | 29* | -11% | -2% | -27% | ? | .
